697 NFkB inh = inhibitors of PMA/ionomycin-induced NF-kB reporter, 697 cells, primary screen, B-cell NF-kB inhibitor project, cell-based, luminescence, uHTS; AID 435022, 2010; inhibition, % at 4 µM; 330,000 compounds, 0.33% hits; 697 B-cell NF-kB luciferase reporter, 16 h; in the data active = inhibition above about 35%
Jurkat NFkB inh = inhibitors of induced NF-kB luciferase reporter, primary screen, TCR NF-kB activation inhibitor project, cell-based, luminescence, uHTS | Jurkat, PMA/ionomycin-induced NF-kB luciferase reporter | inhibition, % at 4 µM | 330,000 compounds, 0.53% hits; in the data active = inhibition above about 50%
F508del corr = F508del CFTR correction, initial screen, CFBE line, single point; CFBE cells, YFP halide quenching; stimulated with forskolin plus potentiator P3; % fluorescence drop versus neutral controls; activity (quench increase), % at 7.58 µM; 350,000 compounds, 0.36% hits; AID 720511, 2013;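 active = mean added fluorescence quench of at least 8% versus neutral control, with both replicates also reaching 8%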;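 also: cells transiently co-express mutant CFTR-F508del with the halide-sensitive YFP; corrector assay measuring rescue of mutant channel to the surface after 24 h compound exposure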
HIF activator = HIF pathway transcriptional activators, primary screen, cell-based, U2OS HRE-luciferase, luminescence; U2OS HRE-luciferase reporter; normalized: DMSO 0%, desferrioxamine 100%; activation, % at 7.5 µM (by protocol); 300,000 compounds, 0.32% hits;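 active = mean activation of at least 10% of the iron chelator positive control signal, with at least half of replicates also reaching 10%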
697 NFkB conf = PMA/ionomycin-induced NF-kB reporter inhibitors, 697 retest, confirmation, B-cell NF-kB inhibitor project, cell-based, luminescence, single concentration; shares compounds with 697 NFkB inh; 697 B-cell NF-kB luciferase, 16 h; inhibition, % at 4 µM; 2,000 compounds, 35% hits; AID 449746, 2010; in the data active = inhibition mostly above about 28%, no sharp cut-off; inactive = mostly below about 22%
* = called active by the depositor. Sampled rows, rich in hits. Any-hit rate of the full collection: about 0.93%.

How did O=C(NC(=S)Nc1ccccc1)c1cc(-c2ccccc2)nc2ccccc12 do in these assays?
697 NFkB inh: -20; Jurkat NFkB inh: -11; HIF activator: 2

How did COc1cccc(NC(=O)NC2CCCCCCC2)c1 do in these assays?
697 NFkB inh: -93; Jurkat NFkB inh: -71; F508del corr: -1; HIF activator: 2

What do the screens show for `Cc1c(Cc2ccccc2)c(=O)oc2c(C)c(OCC(=O)NCC3CCC(C(=O)O)CC3)ccc12` (stereo not drawn)?
697 NFkB inh: 39*; Jurkat NFkB inh: -11; F508del corr: -1; HIF activator: 0; 697 NFkB conf: 27

What do the screens show for `COC(=O)c1cc(-c2ccc3c(c2)OCO3)nc2ccccc12`?
697 NFkB inh: -5; Jurkat NFkB inh: 3; HIF activator: 0

Results for Cc1ccc(C(=O)Oc2oc(-c3ccccc3)nc2C=Nc2ccc(N(C)C)cc2)cc1 ?
697 NFkB inh: 35*; Jurkat NFkB inh: -70; HIF activator: 1; 697 NFkB conf: 9

How did Nc1ccc(C#Cc2ccccc2)cc1 do in these assays?
697 NFkB inh: -20; Jurkat NFkB inh: -38; HIF activator: 0

How did O=C(Cc1coc2ccc3ccccc3c12)Nc1nnc(C2CC2)s1 do in these assays?
697 NFkB inh: inactive; Jurkat NFkB inh: -36; HIF activator: -1; 697 NFkB conf: -414

How did Cc1nc([N+](=O)[O-])c(Sc2nc3ccc([N+](=O)[O-])cc3[nH]2)n1Cc1ccccc1 do in these assays?
697 NFkB inh: 36*; Jurkat NFkB inh: 5; HIF activator: 0; 697 NFkB conf: 30*

How did COc1ccc2c3c(n(C)c2c1)[C@@H](CO)N(C(=O)C1CC1)CC31CCN(CC2CCCC2)CC1 do in these assays?
F508del corr: 0

How did CCOC(=O)CSc1nnc(COc2cccc(C)c2)o1 do in these assays?
697 NFkB inh: 14; Jurkat NFkB inh: 6; F508del corr: -3; HIF activator: 1

How did COc1ccc(CC(=O)Nc2ccc(N3CCOCC3)cc2)cc1S(=O)(=O)N1CCOCC1 do in these assays?
697 NFkB inh: 39*; Jurkat NFkB inh: 4; F508del corr: -4; HIF activator: 0; 697 NFkB conf: -7

Results for CN(Cc1nc2ccccc2c(=O)[nH]1)C(=O)c1cccc(S(=O)(=O)N2CCCCCC2)c1 ?
697 NFkB inh: -6; Jurkat NFkB inh: -4; F508del corr: 1

What do the screens show for `Cc1noc(C)c1NC(=O)Nc1ccc2c(c1)C(=O)N([C@@H](C)CO)C[C@@H](C)[C@@H](CN(C)Cc1ccc(Cl)c(Cl)c1)OCCCC[C@@H](C)O2`?
F508del corr: 2

How did Oc1ccc(C[C@@H]2CNCCN2CCc2cc(C(F)(F)F)cc(C(F)(F)F)c2)cc1 do in these assays?
697 NFkB inh: -8; Jurkat NFkB inh: 16; F508del corr: 1; HIF activator: 2

How did C[C@@H]1CN([C@H](C)CO)C(=O)c2cc(C#CCN(C)C)cnc2O[C@H]1CN(C)C(=O)c1cccc(F)c1 do in these assays?
F508del corr: -1

Results for COc1ccccc1NC(=O)N1CCc2c([nH]c3ccccc23)C1C(F)(F)F (stereo not drawn) ?
697 NFkB inh: 35*; Jurkat NFkB inh: 13; F508del corr: -2; HIF activator: -1; 697 NFkB conf: 8

What do the screens show for `CCOC(=O)c1c(C)oc2cc(Cl)c(O)c(CN(C)C)c12`?
697 NFkB inh: 4; Jurkat NFkB inh: -69; F508del corr: 4; HIF activator: 0

How did CCNC(=S)N/N=C/c1c(C)nn(-c2cccc(Cl)c2)c1Cl do in these assays?
697 NFkB inh: 11; Jurkat NFkB inh: -1; HIF activator: 0

Results for C[C@H]1CN([C@@H](C)CO)S(=O)(=O)c2ccc(-c3ccc(C(=O)N(C)C)cc3)cc2O[C@@H]1CN(C)C(=O)C1CC1 ?
F508del corr: -1

Results for Cc1c(OCc2ccc(C(=O)O)cc2)ccc2c(-c3ccccc3)cc(=O)oc12 ?
697 NFkB inh: 37*; Jurkat NFkB inh: 5; F508del corr: -1; HIF activator: 0; 697 NFkB conf: 7

How did O=C1c2cccc3c(N4CCCCC4)ccc(c23)C(=O)N1c1ccccn1 do in these assays?
697 NFkB inh: -14; Jurkat NFkB inh: 1; HIF activator: 1

Results for CCCCNC(=O)c1cc2nc(-c3ccccc3)cc(C(F)(F)F)n2n1 ?
697 NFkB inh: -25; Jurkat NFkB inh: -11; F508del corr: -15; HIF activator: 0

How did COc1cc(/C=N/NC(=O)c2cc(-c3cccc(OC(C)C)c3)nc3ccccc23)ccc1O do in these assays?
697 NFkB inh: inactive; Jurkat NFkB inh: -12; F508del corr: 0; HIF activator: -1; 697 NFkB conf: -384

How did CC(=O)OCCCNc1cc(Sc2ccc(Cl)cc2)c2nonc2c1[N+](=O)[O-] do in these assays?
HIF activator: -1

What do the screens show for `Cc1cc(NCc2ccccc2)n2ncc(-c3ccccc3)c2n1`?
697 NFkB inh: inactive; Jurkat NFkB inh: -135; F508del corr: -1; HIF activator: 2; 697 NFkB conf: -397

How did O=C(CSc1nc2ccccc2n1-c1ccccc1)Nc1ncc(Cl)cc1Cl do in these assays?
697 NFkB inh: inactive; Jurkat NFkB inh: -56; F508del corr: 8.7*; HIF activator: -1; 697 NFkB conf: inactive

Results for CCCNC(=O)C[C@H]1CC[C@@H]2[C@@H](COc3ccc(NC(=O)c4cccc(Cl)c4)cc3C(=O)N2C)O1 ?
F508del corr: 0

Results for O=C(C1CCC1)N1CC2(C1)[C@H](c1ccccc1)[C@@H](CO)N2C(=O)CC1CC1 ?
F508del corr: 0

How did CCCNC(=O)c1ccc(N2CCC3(CC2)CC(c2cccc(Br)c2)=NO3)c(NC(=O)c2ccc(Cl)c([N+](=O)[O-])c2)c1 do in these assays?
697 NFkB inh: 37*; Jurkat NFkB inh: 11; F508del corr: -7; HIF activator: 1; 697 NFkB conf: 26*

What do the screens show for `COc1ccccc1/C=C1/SC(=S)N(CCC(=O)Nc2cccnc2)C1=O`?
697 NFkB inh: 35*; Jurkat NFkB inh: 1; F508del corr: 1; HIF activator: 0; 697 NFkB conf: 28*

How did Cc1cccc(-c2nc(CSc3nc4c(c(=O)[nH]3)CCC4)c(C)o2)c1 do in these assays?
697 NFkB inh: 39*; Jurkat NFkB inh: 24; F508del corr: 2; HIF activator: 0; 697 NFkB conf: 21

What do the screens show for `O=S(=O)(NCc1ccccn1)c1cc(Cl)ccc1Cl`?
697 NFkB inh: -44; Jurkat NFkB inh: -32; F508del corr: -6; HIF activator: 0
